# Experimental data reported in ChEMBL document CHEMBL1157539, “Thousands of chemical starting points for antimalarial lead identification” (Nature, 2010).
# Tests used:
# Format in all cases: functional
# Plasmodium falciparum [1] = test: GSK_TCMDC: Inhibition of Plasmodium falciparum 3D7 in whole red blood cells, using parasite LDH activity as an index of growth. Test compounds present at 2uM
# Plasmodium falciparum [2] = test: GSK_TCMDC: Inhibition of Plasmodium falciparum Dd2 in whole red blood cells, using parasite LDH activity as an index of growth. Test compounds present at 2uM
# HepG2 = test: GSK_TCMDC: Percent inhibition of human HepG2 cell line. Test compounds present at 10uM.
smiles,measurement,setting,value
COc1ccc(NC(=O)[C@H](CC(C)C)Nc2cc(C)nc(NCC3CCCCC3)n2)cc1.O=C(O)C(F)(F)F,Inhibition,Plasmodium falciparum [1],100%
same,Inhibition,Plasmodium falciparum [2],92%
same,Inhibition,HepG2,7%
Cc1cccc2nc(-c3ccc(-c4cccc(CNCCc5ccncc5)c4)s3)[nH]c12.O=C(O)C(F)(F)F,Inhibition,Plasmodium falciparum [1],100%
same,Inhibition,Plasmodium falciparum [2],89%
same,Inhibition,HepG2,11%
O=C(N[C@@H](Cc1ccccc1)C(=O)NCCN1CCCCC1)c1ccc(O)c(-c2ccc(Cl)c(Cl)c2)c1,Inhibition,Plasmodium falciparum [1],99%
same,Inhibition,Plasmodium falciparum [2],97%
same,Inhibition,HepG2,6%
Cc1cccc2nc(-c3cccc(-c4cccc(CNCc5cccc(N)c5)c4)c3)[nH]c12.O=C(O)C(F)(F)F,Inhibition,Plasmodium falciparum [1],100%
same,Inhibition,Plasmodium falciparum [2],73%
same,Inhibition,HepG2,14%
Cc1ccc(N2CCc3c(-c4cc5cccnc5nc4C)cc(C)nc32)c(Cl)c1.O=C(O)C(F)(F)F,Inhibition,Plasmodium falciparum [1],96%
same,Inhibition,Plasmodium falciparum [2],90%
same,Inhibition,HepG2,0%
Cc1cc(NC2CCCC2)nc(Nc2ccccc2C)n1,Inhibition,Plasmodium falciparum [1],88%
same,Inhibition,Plasmodium falciparum [2],20%
same,Inhibition,HepG2,0%
COC(=O)c1cccc(NC(=O)NC2CCN(c3ccnc(NCc4ccc(F)cc4)n3)CC2)c1,Inhibition,Plasmodium falciparum [1],93%
same,Inhibition,Plasmodium falciparum [2],39%
same,Inhibition,HepG2,29%
CC(C)n1cc2c(ccc3nc(N)nc(N)c32)n1,Inhibition,Plasmodium falciparum [1],92%
same,Inhibition,Plasmodium falciparum [2],0%
same,Inhibition,HepG2,65%
CN(c1ccccc1C(=O)Nc1ccccc1Oc1ccccc1)S(=O)(=O)c1ccccc1,Inhibition,Plasmodium falciparum [1],90%
same,Inhibition,Plasmodium falciparum [2],80%
same,Inhibition,HepG2,2%
COc1ccccc1C(C)NCC(=O)Nc1cc(C(F)(F)F)ccc1Cl (stereo unspecified),Inhibition,Plasmodium falciparum [1],97%
same,Inhibition,Plasmodium falciparum [2],85%
same,Inhibition,HepG2,4%
Nc1ncc(-c2ccc(NC(=O)Nc3cc(C(F)(F)F)ccc3F)cc2)c(N)n1.O=C(O)C(F)(F)F,Inhibition,Plasmodium falciparum [1],99%
same,Inhibition,Plasmodium falciparum [2],21%
same,Inhibition,HepG2,96%
CC(C)(C)C1CC(=O)CC2C(=O)N(C3CCCCC3)C(=O)C21 (stereo unspecified),Inhibition,Plasmodium falciparum [1],97%
same,Inhibition,Plasmodium falciparum [2],27%
same,Inhibition,HepG2,0%
COc1ccc(-c2nc(NCc3ccccc3)c3cc(OC)c(OC)cc3n2)cc1,Inhibition,Plasmodium falciparum [1],100%
same,Inhibition,Plasmodium falciparum [2],100%
same,Inhibition,HepG2,15%
O=C(CSc1nnc(O)n1Cc1ccccc1)Nc1ccccc1-c1ccccc1,Inhibition,Plasmodium falciparum [1],89%
same,Inhibition,Plasmodium falciparum [2],36%
same,Inhibition,HepG2,0%
Cc1[nH]c(C)c(-c2ccc(C#Cc3ccc(F)cc3F)cc2)c(=O)c1Br,Inhibition,Plasmodium falciparum [1],97%
same,Inhibition,Plasmodium falciparum [2],98%
same,Inhibition,HepG2,11%
O=C(Nc1ccc(Cl)c(C(F)(F)F)c1)c1ccc(Cl)c([N+](=O)[O-])c1,Inhibition,Plasmodium falciparum [1],87%
same,Inhibition,Plasmodium falciparum [2],18%
same,Inhibition,HepG2,20%
O=C(NCc1cccc(OC(F)(F)F)c1)c1cnc2c(c1)nc(-c1c[nH]c(-c3ccccc3)n1)n2CCc1c[nH]cn1,Inhibition,Plasmodium falciparum [1],99%
same,Inhibition,Plasmodium falciparum [2],47%
same,Inhibition,HepG2,0%
O=C(Cn1c(SCc2cccc(F)c2F)cc(=O)c2ccccc21)N(CCN1CCCCC1)Cc1ccc(-c2ccc(C(F)(F)F)cc2)cc1.O=C(O)C(O)C(O)C(=O)O,Inhibition,Plasmodium falciparum [1],99%
same,Inhibition,Plasmodium falciparum [2],82%
same,Inhibition,HepG2,41%
Cl.Oc1ccc(Nc2nc(NCC3CCCO3)c3ccccc3n2)cc1 (stereo unspecified),Inhibition,Plasmodium falciparum [1],100%
same,Inhibition,Plasmodium falciparum [2],57%
same,Inhibition,HepG2,7%
CN(C)CCNCc1cccc(-c2ccc3c(Nc4ccc(Oc5ccccn5)cc4)ccnc3c2)c1,Inhibition,Plasmodium falciparum [1],99%
same,Inhibition,Plasmodium falciparum [2],100%
same,Inhibition,HepG2,27%
CC1CCCN(c2ccc(NC(=O)c3cccs3)cc2[N+](=O)[O-])C1 (stereo unspecified),Inhibition,Plasmodium falciparum [1],96%
same,Inhibition,Plasmodium falciparum [2],96%
same,Inhibition,HepG2,14%
COc1ccccc1C1CCN(C2CCC(NC(=O)c3ccc4[nH]c(-c5ccc(C)cc5)nc4c3)CC2)CC1 (stereo unspecified),Inhibition,Plasmodium falciparum [1],100%
same,Inhibition,Plasmodium falciparum [2],100%
same,Inhibition,HepG2,100%
CCOC(=O)C(C(=O)OCC)c1nc(C)ns1,Inhibition,Plasmodium falciparum [1],99%
same,Inhibition,Plasmodium falciparum [2],0%
same,Inhibition,HepG2,10%
C=CC[C@H](C[C@H](O)[C@H](Cc1ccccc1)NC(=O)c1ccc(-n2cccn2)cc1)C(=O)NC1CCCCC1,Inhibition,Plasmodium falciparum [1],96%
same,Inhibition,Plasmodium falciparum [2],0%
same,Inhibition,HepG2,1%
COc1ccc2nc(N3CCNCC3)nc(NCCCc3ccccc3)c2c1.Cl,Inhibition,Plasmodium falciparum [1],100%
same,Inhibition,Plasmodium falciparum [2],43%
same,Inhibition,HepG2,31%
O=C(Nc1ccc(Cl)cc1)c1cccc(S(=O)(=O)NC2CCN(CC3CCCCC3)C2)c1.O=C(O)C(F)(F)F (stereo unspecified),Inhibition,Plasmodium falciparum [1],90%
same,Inhibition,Plasmodium falciparum [2],41%
same,Inhibition,HepG2,80%
N#CCCN1CCN(Cc2ccc(-c3ccc(-c4nc5cc(F)ccc5[nH]4)s3)cc2)CC1.O=C(O)C(F)(F)F,Inhibition,Plasmodium falciparum [1],99%
same,Inhibition,Plasmodium falciparum [2],38%
same,Inhibition,HepG2,58%
Cl.O=S(=O)(c1ccc(OCc2ccc(Cl)cc2)cc1)c1cc2c(cc1OCc1ccccc1)CCN(CC1CC1)CC2,Inhibition,Plasmodium falciparum [1],82%
same,Inhibition,Plasmodium falciparum [2],0%
same,Inhibition,HepG2,19%
CCCc1cn2c3c(cc(C(=O)N[C@@H](Cc4ccccc4)[C@H](O)CNC4CCOCC4)cc13)N(C)S(=O)(=O)CC2.O=CO,Inhibition,Plasmodium falciparum [1],99%
same,Inhibition,Plasmodium falciparum [2],98%
same,Inhibition,HepG2,1%
CC(C)(C)c1ccc2[nH]c(-c3ccc(C(=O)NCCCc4ccccc4)cc3)nc2c1,Inhibition,Plasmodium falciparum [1],95%
same,Inhibition,Plasmodium falciparum [2],14%
same,Inhibition,HepG2,11%
COc1ccc(C)c(Nc2ccnc(Nc3ccc(-c4cnc[nH]4)cc3)n2)c1.Cl,Inhibition,Plasmodium falciparum [1],97%
same,Inhibition,Plasmodium falciparum [2],6%
same,Inhibition,HepG2,40%
Cc1cccc2nc(-c3ccc(-c4cccc(NC(=O)Nc5ccc(F)c(F)c5F)c4)cc3)[nH]c12,Inhibition,Plasmodium falciparum [1],100%
same,Inhibition,Plasmodium falciparum [2],89%
same,Inhibition,HepG2,40%
O=C(Nc1ccc(OC2CCN(Cc3ccsc3)CC2)c(Cl)c1)c1ccco1.O=C(O)C(F)(F)F,Inhibition,Plasmodium falciparum [1],87%
same,Inhibition,Plasmodium falciparum [2],85%
same,Inhibition,HepG2,7%
Cc1c(S(=O)(=O)Nc2ccc3nccc(N4CC(C)NC(C)C4)c3c2)sc2ccc(Cl)cc12.Cl (stereo unspecified),Inhibition,Plasmodium falciparum [1],92%
same,Inhibition,Plasmodium falciparum [2],0%
same,Inhibition,HepG2,0%
O=C(Nc1ccc(F)cc1)c1cnc(N2CCN(c3ccncc3)CC2)c(Cl)c1.O=C(O)C(F)(F)F,Inhibition,Plasmodium falciparum [1],100%
same,Inhibition,Plasmodium falciparum [2],81%
same,Inhibition,HepG2,41%
Cc1noc(C)c1-c1ccc(C(=C2CCCCCC2)c2ccc(O)cc2)cc1,Inhibition,Plasmodium falciparum [1],100%
same,Inhibition,Plasmodium falciparum [2],96%
same,Inhibition,HepG2,0%
COc1ccc(CCN(C)CCCN2CCC(NC(=O)c3cccc4c(=O)c5ccccc5[nH]c34)CC2)cc1OC.O=C(O)C(=O)O,Inhibition,Plasmodium falciparum [1],99%
same,Inhibition,Plasmodium falciparum [2],72%
same,Inhibition,HepG2,19%
COc1ccc(C#Cc2ccc(-c3c(C)[nH]c(C)c(Cl)c3=O)cc2)cc1,Inhibition,Plasmodium falciparum [1],97%
same,Inhibition,Plasmodium falciparum [2],97%
same,Inhibition,HepG2,0%
CNC(=O)c1cc(S(=O)(=O)N2CCN(c3ccccn3)CC2)cs1,Inhibition,Plasmodium falciparum [1],99%
same,Inhibition,Plasmodium falciparum [2],100%
same,Inhibition,HepG2,0%
Br.Nc1ccc(-c2csc(Nc3ccncc3)n2)cc1,Inhibition,Plasmodium falciparum [1],95%
same,Inhibition,Plasmodium falciparum [2],50%
same,Inhibition,HepG2,12%
CC1CCc2c(C(=O)Nc3c(F)cc(F)cc3Br)csc2C1 (stereo unspecified),Inhibition,Plasmodium falciparum [1],96%
same,Inhibition,Plasmodium falciparum [2],59%
same,Inhibition,HepG2,0%
CN(Cc1cccc(F)c1)C1CCN(c2cc(NC(=O)c3ccc(F)cc3)ccn2)CC1.O=C(O)C(F)(F)F,Inhibition,Plasmodium falciparum [1],95%
same,Inhibition,Plasmodium falciparum [2],36%
same,Inhibition,HepG2,0%
Br.CC(=O)CSC(C=Cc1ccc(N(C)C)cc1)=Nc1ccccc1,Inhibition,Plasmodium falciparum [1],81%
same,Inhibition,Plasmodium falciparum [2],42%
same,Inhibition,HepG2,38%
Br.COc1ccc2c(c1)CCCC2C(C)NCC(O)c1cccc(C(F)(F)F)c1 (stereo unspecified),Inhibition,Plasmodium falciparum [1],99%
same,Inhibition,Plasmodium falciparum [2],99%
same,Inhibition,HepG2,3%
CCCCC(CC)NC(=O)[C@H]1CNCCN1C(=O)CCCc1ccccc1.O=C(O)C(F)(F)F (stereo partly specified),Inhibition,Plasmodium falciparum [1],94%
same,Inhibition,Plasmodium falciparum [2],0%
same,Inhibition,HepG2,5%
COc1ccc(C(=O)Nc2nonc2-c2ccc(OC)c(OC)c2)cc1Cl,Inhibition,Plasmodium falciparum [1],97%
same,Inhibition,Plasmodium falciparum [2],97%
same,Inhibition,HepG2,6%
COc1cc(O)c2c(=O)c(OC)c(-c3cccc(Cl)c3OCC(=O)O)oc2c1OC,Inhibition,Plasmodium falciparum [1],100%
same,Inhibition,Plasmodium falciparum [2],0%
same,Inhibition,HepG2,0%
O=C(Nc1ccc2ccccc2c1)c1ccc(CN2CCC(Cc3ccccc3)CC2)cc1,Inhibition,Plasmodium falciparum [1],95%
same,Inhibition,Plasmodium falciparum [2],10%
same,Inhibition,HepG2,38%
Cc1[nH]c(C)c(-c2ccc(OCCCCSc3ccncc3)cc2)c(=O)c1Br,Inhibition,Plasmodium falciparum [1],97%
same,Inhibition,Plasmodium falciparum [2],97%
same,Inhibition,HepG2,0%
COc1ccc2nccc([C@H](O)CN3CCC(NCc4ccc5c(c4C)OCCO5)CC3)c2n1.Cl,Inhibition,Plasmodium falciparum [1],94%
same,Inhibition,Plasmodium falciparum [2],6%
same,Inhibition,HepG2,26%
Cc1cnc(CNCc2ccc(S(=O)(=O)Nc3ccc(Oc4cccc(Cl)c4)cc3)cc2)cn1.O=C(O)C(F)(F)F,Inhibition,Plasmodium falciparum [1],97%
same,Inhibition,Plasmodium falciparum [2],0%
same,Inhibition,HepG2,4%
COc1ccc2nc(C)cc(Nc3ccc(Cl)c(Cl)c3)c2c1,Inhibition,Plasmodium falciparum [1],100%
same,Inhibition,Plasmodium falciparum [2],99%
same,Inhibition,HepG2,30%
O=C(NCCc1ccccc1)N(Cc1ccccc1-c1cccc(CNC2CCCC2)c1)C1CCN(Cc2ccccc2)CC1.O=C(O)C(F)(F)F,Inhibition,Plasmodium falciparum [1],95%
same,Inhibition,Plasmodium falciparum [2],87%
same,Inhibition,HepG2,31%
Nc1nc(-c2ccc3c(Nc4ccc(F)c(Cl)c4)ccnc3c2)cs1,Inhibition,Plasmodium falciparum [1],100%
same,Inhibition,Plasmodium falciparum [2],88%
same,Inhibition,HepG2,13%
COc1cc(-c2nnc(SCC(=O)Nc3cc(C)on3)n2C)cc(OC)c1O,Inhibition,Plasmodium falciparum [1],89%
same,Inhibition,Plasmodium falciparum [2],2%
same,Inhibition,HepG2,2%
CN(CCc1ccccn1)c1cccc2c1nc(-c1cccnc1)n2CCNCc1ccccc1.O=C(O)C(F)(F)F,Inhibition,Plasmodium falciparum [1],90%
same,Inhibition,Plasmodium falciparum [2],97%
same,Inhibition,HepG2,12%
CC(C)CNCc1ccc(-c2cccc(CNc3ccc4ncccc4c3)c2)cc1.O=C(O)C(F)(F)F,Inhibition,Plasmodium falciparum [1],96%
same,Inhibition,Plasmodium falciparum [2],31%
same,Inhibition,HepG2,29%
CC(C)(C)NC(=O)COC(=O)c1c2c(nc3ccccc13)C(=Cc1ccc3c(c1)OCO3)CCC2,Inhibition,Plasmodium falciparum [1],90%
same,Inhibition,Plasmodium falciparum [2],82%
same,Inhibition,HepG2,7%
CC(C)C(NC(=O)c1c(F)cccc1F)C(=O)Nc1ccc(Cc2nc3ccccc3s2)cc1 (stereo unspecified),Inhibition,Plasmodium falciparum [1],86%
same,Inhibition,Plasmodium falciparum [2],55%
same,Inhibition,HepG2,0%
CN(C)c1ccc(-c2csc(C(=O)NC3CCN(CCC(C)(C)C)C3)c2)cc1.O=C(O)C(F)(F)F (stereo unspecified),Inhibition,Plasmodium falciparum [1],95%
same,Inhibition,Plasmodium falciparum [2],36%
same,Inhibition,HepG2,20%
O=C(Nc1cccc(C(F)(F)F)c1)Nc1ccc(Cl)c(C(F)(F)F)c1,Inhibition,Plasmodium falciparum [1],99%
same,Inhibition,Plasmodium falciparum [2],99%
same,Inhibition,HepG2,0%
COc1c(C2CCN(CCCCNC(=O)c3ccc(-c4ccc(C#N)cc4)cc3)CC2)ccc2c1C(C)(C)CCC2(C)C,Inhibition,Plasmodium falciparum [1],100%
same,Inhibition,Plasmodium falciparum [2],86%
same,Inhibition,HepG2,98%
